Assay outcomes deposited in PubChem by National Center for Advancing Translational Sciences (NCATS).
HT1080 IDH1KD tx: qHTS for induction of synthetic lethality in tumor cells producing 2HG: qHTS for the HT-1080-IDH1KD cell line; Potency, µM (series often up to 46.1 µM), for the others: top-dose activity, negative = toxicity, most hits filed as cytotoxic; AID 686971, 2013; actives 2% (n = 360,000); HT-1080 IDH1 knockdown viability, ATP luminescence, 48 h;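 also: 0% = DMSO wells and -100% = cell-free medium wells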
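Knockdown cells (IDH1KD HT-1080) received compounds 2 h after plating at 750 cells/well and were kept 48 h at 37 °C in 5% FBS RPMI. A CellTiter-Glo luminescence read gave % activity for curve fitting.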
ATXN2 expr inh: Primary qHTS for Inhibitors of ATXN expression; actives 0.72% (n = 360,000); Potency, µM (top dose mostly 57 µM), inactives show at the highest dose activity change, negative = inhibition, actives largely listed as inhibitors; AID 1745845, 2022; HEK-293 ATXN2-luciferase reporter, luminescence, 24 h; also: % is scaled to controls: 0 for no effect and ±100 for the full control effect; nearly all actives have a fitted effect of over 55% in size
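ATXN2-luciferase reporter cells (luciferase flanked by upstream and downstream ATXN2 gene portions) were treated 24 h at 37 °C with compounds at up to 57 uM. SteadyGlo luminescence gave expression; GF-AFC fluorescence gave viability.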
KB-3-1 cytotox: qHTS assay for MDR1-selective chemotherapeutics: Primary screen using the parental adenocarcinoma cell KB-3-1; KB-3-1 viability, CellTiter-Glo ATP luminescence, 72 h; Potency, µM (series often up to 46.1 µM), most hits filed as cytotoxic; actives 1.4% (n = 400,000); also: % is scaled to controls: 0 for no effect and ±100 for the full control effect; nearly all actives have a fitted effect of over 60% in size
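Luminescent ATP read-out (CellTiter-Glo) measures survival of drug-naive KB-3-1 cells after 72 h compound exposure at 37 °C. Titration series was screened from lowest to highest concentration, with DMSO vehicle plates as background controls.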
KB-V1 MDR tox: qHTS assay for MDR1-selective chemotherapeutics: Primary screen using the drug-selected MDR subline cells KB-V1; KB-V1 MDR cells viability, CellTiter-Glo, 72 h; Potency, µM (highest dose often 46.1 µM), hits mostly cytotoxic; AID 1347076, 2019; actives 3.4% (n = 400,000); also: % is scaled to controls: 0 for no effect and ±100 for the full control effect; nearly all actives have a fitted effect of over 60% in size
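Luminescent ATP read-out (CellTiter-Glo, 10 min) measures survival of drug-selected KB-V1 MDR cells after 72 h, 37 degrees C compound exposure. Medium: phenol-red-free DMEM, 10% FBS. Values from fitted concentration-response curves.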
HT1080NT lethal: qHTS for induction of synthetic lethality in tumor cells producing 2HG: qHTS for the HT-1080-NT fibrosarcoma cell line; HT-1080-NT fibrosarcoma viability, CellTiter-Glo ATP luminescence, 48 h; Potency, µM (top dose mostly 46.1 µM), for the others: top-dose activity, negative = less viability, actives largely listed as cytotoxic; actives 1.6% (n = 360,000); AID 686970, 2013;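 also: NT is the 2HG producing partner of a matched IDH1 knockdown line; 0% = DMSO-treated cells and -100% = media-only wells without cells; nearly all actives have a fitted effect of over 55% in size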
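A 48-hour cytotoxicity screen used HT-1080-NT cells plated 2 hours before compound delivery. ATP-based CellTiter-Glo luminescence measured viability, normalized to DMSO and no-cell controls.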
ATXN viability: Viability Counterscreen for Primary qHTS for Inhibitors of ATXN expression; S2 cells (HEK-293 line with an ATXN2-luciferase reporter) viability, CellTiter-Fluor protease fluorescence, 24 h; Potency, µM (titrated, usually from 56.7 µM), most hits filed as cytotoxic; actives 0.49% (n = 400,000); AID 651635, 2014; also: nearly all actives have a fitted effect of over 40% in size
Active calls of the source: *; i = inactive; ? = inconclusive; . = no result shown. In the library only some 6.2% were active in any assay of this set; here they are far more common. Calls follow the shape of the dose curve; as a rule, active = well fitted curve in the direction sought with a large enough effect; inconclusive = small, poorly fitted or top-dose-only effect, or another doubt; inactive = no such curve, though single readings can be large; an effect the other way counts as inactive or inconclusive. Potency is read from the fitted curve at half-maximal effect.

SMILES	HT1080 IDH1KD tx	ATXN2 expr inh	KB-3-1 cytotox	KB-V1 MDR tox	HT1080NT lethal	ATXN viability
Cc1ccc(-n2c(C)nnc2SCC(=O)N2CCc3ccccc3C2)cc1C	0%	-10%	i	9.2µM*	14%	i
CCCc1c(-c2cccc(Cl)c2)ncn1Cc1ccccc1OC	?	-35%	?	16µM*	?	?
CC1(C)CC(=O)C=C(c2ccc(-c3cnc4ccccc4c3)cc2)C1=O	7%	?	i	i	2%	7.9µM*
CCC(C)n1ncn(-c2ccc(N3CCN(c4ccc(OC[C@H]5CO[C@](Cn6cncn6)(c6ccc(Cl)cc6Cl)O5)cc4)CC3)cc2)c1=O (some centres undefined)	.	?	.	.	.	i
O=C(CSc1nc(-c2ccccc2)c(-c2ccccc2)[nH]1)NCCN1C(=O)CSC1=O	6.5µM*	-19%	3.7µM*	?	4.6µM*	i
COc1ccc(CNC(=O)CNC(C)c2ccc(F)cc2)cc1 (centres undefined)	5%	0%	i	i	-2%	i
CSc1ccc(CN(C)C(=O)COc2ccc(C(=O)c3ccccc3)cc2)cc1	12µM*	-14%	21µM*	9.2µM*	?	i
Cc1ccc(CNc2nc(CN3CCNC(=O)C3)nc3ccccc23)o1	.	.	.	.	.	i
CCCn1c(SCC(=O)c2cc(C)n(C3CC3)c2C)n[nH]c1=O	6%	19%	.	.	8%	i
Cc1cc(C(=O)OCC(=O)N2CC(=O)Nc3ccccc32)c(C)n1-c1ccc(F)cc1	-4%	-10%	?	16µM*	-1%	i
NC1(Cc2ccc(Cl)cc2)CCN(c2ncnc3[nH]ccc23)CC1	.	27µM*	.	.	.	.
CN(C)c1ccc(/C=C/c2ncnc3ccccc23)cc1	.	.	i	i	.	.
C[N+]1(CC(=O)c2ccc(Oc3ccccc3)cc2)CCOCC1	.	.	i	i	.	.
C(=C\c1ccnc2ccccc12)/c1ccccc1	.	.	i	?	.	.
COC(=O)c1ccc(CN2C[C@H](Sc3ccccn3)C[C@H]2C(=O)N(C)C)cc1	.	.	.	.	.	i
C/C(=N\NC(=S)Nc1ccc(F)cc1)C1CC1	11µM*	2%	i	i	8.9µM*	i
COc1cc2ncc3c(-c4ccccc4)nn(-c4ccc(C)cc4)c3c2cc1OC	.	9%	i	?	.	i
O=C(c1ccc(COc2ccc(Br)cc2)o1)N1N=C(C(F)F)CC1(O)C(F)F (centres undefined)	21µM*	-15%	i	i	?	?
O=C1C(Cl)=C(NCCN2CCCCC2)C(=O)c2ccccc21	23µM*	14µM*	?	?	15µM*	20µM*
CCN(C(=O)C(=O)c1c(C)[nH]c2ccccc12)c1ccccc1	.	.	i	i	.	.
CC(/C=C/c1ccccc1)=N\NC(=O)CCc1ccccc1	0%	6%	i	i	12%	?
CC(=O)N(C(C)=O)c1ncnc2c1c(-c1ccc(Cl)cc1)nn2C(C)(C)C	15µM*	?	?	?	?	?
CN(C)c1ccc(-c2noc(C3CCN(S(=O)(=O)c4ccc(C(=O)O)cc4)CC3)n2)cc1	-6%	0%	?	i	3%	i
Cc1ccccc1OCCc1c(C)[nH]c(=S)[nH]c1=O	2.1µM*	-24%	1.5µM*	1.8µM*	2.3µM*	i
